# Screens from PubChem.
# An excerpt weighted towards active compounds, which were near 3.2% of everything screened.
# TMEM16A inh – inhibitors of mouse TMEM16A calcium-activated chloride channel | Q8BHY3 | HEK293 TMEM16A/YFP iodide influx fluorescence, ionomycin | normalized B-score (activity score, 25-100; higher = stronger inhibition) at 10 µM | 310,000 tested, 1.2% active;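 active = ratio plate-corrected score three or more library SD toward inhibition, starting fluorescence score within five deviations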;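 note: score derived from kinetic fluorescence span divided by baseline fluorescence per well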
# Kir21 inh – blocks the mouse Kir2.1 inward-rectifier potassium channel. P35561. AID 1672. 310,000 tested, 0.85% active. B-score at 10 µM. HEK293-Kir2.1, FluxOR thallium flux fluorescence; stronger effect = lower value;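 active = fluorescence ratio B-score at or below minus 3 SD of library scores, with starting-brightness B-score within 2 SD, cut at about -4.2 in these data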;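 note: channel flux triggered by added potassium and thallium sulfate stimulus; B-score of peak minus minimum fluorescence over baseline after thallium stimulus; more negative B-score means stronger Kir2.1 block with less thallium influx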
# CHT block – inhibitors of human choline transporter CHT. Q9GZV3. CHT-expressing cells, membrane potential dye, choline response; stronger effect = lower value. B-score at 10 µM. 310,000 tested, 0.86% active;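 active = B-score over 3 SD under the library average, and starting fluorescence ratio not unusually high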;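 note: choline stimulus applied at its EC90 after an EC20 pre-addition; B-score computed on integrated fluorescence ratio after choline addition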
# Target sequence (Q9GZV3 whole entry, looked up): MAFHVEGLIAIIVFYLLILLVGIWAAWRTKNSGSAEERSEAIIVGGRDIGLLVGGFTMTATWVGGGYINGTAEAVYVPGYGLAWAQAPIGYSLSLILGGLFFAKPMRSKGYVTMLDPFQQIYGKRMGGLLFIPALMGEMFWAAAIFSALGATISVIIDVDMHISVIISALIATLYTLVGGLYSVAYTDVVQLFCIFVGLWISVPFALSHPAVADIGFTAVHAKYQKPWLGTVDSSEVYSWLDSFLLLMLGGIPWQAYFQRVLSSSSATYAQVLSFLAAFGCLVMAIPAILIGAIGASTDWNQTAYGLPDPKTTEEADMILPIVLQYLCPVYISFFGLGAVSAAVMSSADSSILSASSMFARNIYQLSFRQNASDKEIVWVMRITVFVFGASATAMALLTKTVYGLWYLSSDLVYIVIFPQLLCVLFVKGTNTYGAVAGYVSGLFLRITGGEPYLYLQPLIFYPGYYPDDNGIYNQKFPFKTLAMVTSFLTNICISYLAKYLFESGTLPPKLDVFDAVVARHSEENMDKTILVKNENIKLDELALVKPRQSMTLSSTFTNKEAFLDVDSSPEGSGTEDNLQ
# Rce1 inh – blocks yeast Ras-converting enzyme; 290,000 tested, 0.27% active; calls only; yeast membranes, quenched prenylated peptide cleavage fluorescence;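 active = fall in fluorescence gain of 50% or more versus controls, with final raw signal at or below 3038400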
# CHT PAM – allosterically activates the human high affinity choline transporter. B-score at 10 µM. CHT-expressing cells, membrane potential dye, choline EC20; stronger effect = higher value; LV-AA mutant CHT in HEK293 cells. AID 488977. 310,000 tested, 0.49% active;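 active = initial fluorescence not abnormally high and integrated response B-score, plate-corrected, over 3 SD above library mean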
# TMEM16A act – activators or potentiators of mouse TMEM16A chloride channel. HEK293 TMEM16A/YFP-H148Q/I152L, iodide quench fluorescence; stronger effect = lower value. B-score at 10 µM. 340,000 tested, 0.3% active. AID 623877;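 active = fluorescence-ratio B-score plate-corrected deviation score at least 3 library SD below zero, with starting fluorescence score within 5 deviations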;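 note: channel opened by trigger with iodide after compound preincubation; score built on the fluorescence ratio of max minus min over baseline; more negative score means more quench and so TMEM16A activation or potentiation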
# CHT block conf – confirmation of human choline transporter CHT inhibitors. shares compounds with CHT block. CHT activity remaining % of control (stronger effect = lower value), % at 10 µM. AID 493221. 2,400 tested, 70% active. CHT-expressing cells, choline membrane potential dye; LV-to-AA substituted CHT, HEK293 cells;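 active = choline transporter activity left, mean of duplicates at 10 µM, below buffer-only control mean minus 3 SD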;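 note: depolarization triggered by choline at its EC90 following an EC20 pre-addition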
# HEK293 CHT ctr – CHT inhibitor counter-screen hit in parental HEK293 cells; shares compounds with CHT block; membrane potential dye, choline response; active = decrease or increase beyond buffer ±3SD; membrane potential ratio readout (active if shifted either direction beyond buffer ±3SD; no single direction) at 10 µM; 2,400 tested, 4% active;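 note: parental cells lack the transporter so any hit is non-specific; ratio is peak minus trough fluorescence over baseline after EC90 choline challenge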
# A number is an active result; i = inactive; nt = no result shown; + = active, no number.
SMILES,TMEM16A inh,Kir21 inh,CHT block,Rce1 inh,CHT PAM,TMEM16A act,CHT block conf,HEK293 CHT ctr
CC1=C/C(=N\OS(=O)(=O)c2ccccc2)C(C)=CC1=O,100,nt,-5.95,nt,i,-6.43,49.8%,i
CCc1noc(C)c1C(=O)N1CCN(S(=O)(=O)c2ccc(Cl)s2)CC1,i,i,i,i,i,i,nt,nt
COc1ccc(NC(=O)COC(=O)Cc2ccc(Br)cc2)cc1,i,i,i,i,i,i,nt,nt
Cc1nc(SCC(N)=O)[nH]c(=O)c1Cc1ccc(OC(C)C)cc1,i,i,-6.1,i,i,i,i,i
O=C(CSc1nc(-c2ccccc2)cc(C(F)(F)F)n1)N1CCOCC1,i,i,-5.8,i,i,i,i,i
O=C(CN(C1CCCCC1)S(=O)(=O)c1ccc(F)cc1)NCC1CCCO1 (stereo not drawn),nt,nt,nt,nt,nt,i,nt,nt
Cc1cc(C)nc(NS(=O)(=O)c2ccc(CC(C)C)cc2)c1,i,i,i,i,i,i,nt,nt
COc1cccc(CNC(=O)Cc2ccc(S(=O)(=O)N3CCOCC3)s2)c1,i,i,i,i,i,i,nt,nt
Cc1ccc(C)c(NCC(=O)NNC(=S)Nc2ccccc2)c1,i,i,-6.2,i,i,i,67%,i
CCn1nc(C)cc1-c1nnc(Sc2ncc([N+](=O)[O-])s2)n1C,i,i,-6,i,i,-9.8,45%,i
Cc1ccc2nc(NC(=O)CN3C(=O)C4CC=CCC4C3=O)sc2c1 (stereo not drawn),i,i,-5.2,i,i,i,i,i
CSc1ccc(S(=O)(=O)N2CCC(C(=O)N3CCc4ccccc4C3)CC2)cc1,i,i,-13.6,i,i,i,58.8%,i
Cc1cc([N+](=O)[O-])c(NCCCCCCO)c([N+](=O)[O-])c1,i,i,-5.44,i,i,i,38.4%,i
Cc1[nH]c2ccccc2c1N=Nc1c(C)n(C)n(-c2ccccc2)c1=O,i,i,-13.2,i,i,i,i,i
CCc1cc(C(=O)Cc2nc3ccccc3[nH]2)c(O)cc1O,i,i,i,i,i,nt,nt,nt
c1cc2c(cc1Cn1cnnn1)OCO2,i,i,i,i,i,i,nt,nt
O=C(NNC(=O)c1ccccc1O)c1ccc(Cl)c(S(=O)(=O)N2CCCCC2)c1,i,i,i,i,i,i,nt,nt
O=C(NC1CC1)C1=C[C@H](c2ccc(Br)cc2)C[C@H](OCc2ccc(CO)cc2)O1,i,i,-6.4,i,i,i,52%,i
CC(C)(CO)NC(=O)C(Cc1ccccc1)N1C(=O)c2ccccc2C1=O (stereo not drawn),i,i,i,i,i,i,nt,nt
CC1c2cccn2CCN1S(=O)(=O)c1ccccc1 (stereo not drawn),nt,nt,nt,nt,nt,i,nt,nt
O=C(NCc1cccnc1)c1ccc(-c2ccc(Cl)cc2)o1,i,i,i,i,i,i,nt,nt
Cc1cc(C)cc(OCC(=O)OC(C)C(=O)Nc2ccc(Cl)cn2)c1 (stereo not drawn),i,i,i,i,i,i,nt,nt
CCNC(=O)/C(C#N)=C/c1c(N2CCN(c3cccc(Cl)c3)CC2)nc2c(C)cccn2c1=O,i,i,i,i,i,i,nt,nt
CC(C)(C)OC(=O)NCCCCCc1nnc(SCC(=O)Nc2cccc(Cl)c2)o1,100,i,-5.63,i,i,i,i,i
COc1ccc(S(=O)(=O)N2CCC(C(=O)N3CCc4ccccc4C3)CC2)cc1,i,i,-5.78,i,i,-12.1,48.6%,i
C/C(=N\NC(=O)c1ccc([N+](=O)[O-])cc1Cl)c1ccccc1,i,i,i,i,i,i,nt,nt
NC(=O)CCCn1c(C(=O)c2cc(Cl)c(N)c(Cl)c2)c2ccc(C(F)(F)F)cc2[n+]1[O-],i,i,-10.1,+,i,i,-1.6%,i
